Experimental data published in PubChem BioAssay (EPA / NIEHS).
Inconclusive results are not listed. The source made the active and inactive calls. How the source made its calls, unless noted: active means hit-call score of the fitted dose curve at least 0.9, where 1 is the maximum; inconclusive means response in the unintended direction; inactive means score below 0.9.

What was measured:
[1] = Tanguay_ZF_120hpf_PIG_legacy: (Legacy) Oregon State University Tanguay Lab 120 Hour Post-fertilization zebrafish Assay for Pigmentation Malformation (AID 2283650)
In short: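 Pronase dechorionation at 4 hpf; embryos plated at 6 hpf, one per well; static exposure, sealed and foil-covered, 28C, to 120 hpf; pigmentation read by brightfield, binary; DMSO 0.64% baseline, 5uM trimethyltin chloride positive control.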

[2] = Tanguay_ZF_120hpf_CIRC_legacy: (Legacy) Oregon State University Tanguay Lab 120 Hour Post-fertilization zebrafish Assay for Circulatory Malformation (AID 2283651)
In short: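 Tropical 5D wild-type embryos, dechorionated with pronase at 4 hpf, were placed singly in wells at 6 hpf and exposed statically at 28C to 120 hpf (0.64% DMSO final). Circulatory malformation was scored present/absent by brightfield microscopy.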

[3] = Tanguay_ZF_120hpf_SWIM_legacy: (Legacy) Oregon State University Tanguay Lab 120 Hour Post-fertilization zebrafish Assay for Swim Bladder Malformation (AID 2283654);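 further: swim bladder malformation in each larva scored yes or no under brightfield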
In short: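 Embryos lacking chorions were exposed individually and statically to test chemical from 6 to 120 hpf at 28C, with 0.64% DMSO as vehicle. At 120 hpf, swim bladder malformation was recorded as present or absent by brightfield microscopy.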

[4] = Tanguay_ZF_120hpf_TRUN_legacy: (Legacy) Oregon State University Tanguay Lab 120 Hour Post-fertilization zebrafish Assay for Truncated Body (AID 2283655)
In short: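 Truncated body is recorded as a binary endpoint at 120 hpf by brightfield imaging of wild-type 5D larvae. Exposure runs statically from 6 hpf at 28C with 0.64% DMSO; embryos dying earlier are not scored.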

[5] = Tanguay_ZF_120hpf_NC_legacy: (Legacy) Oregon State University Tanguay Lab 120 Hour Post-fertilization zebrafish Assay for Notochord and Tail Malformation (AID 2283656)
In short: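 Dechorionated 5D zebrafish, 1/well from 6 hpf; static exposure to 120 hpf, 28C, sealed, dark; final DMSO 0.64% v/v. NC scored binary (present/absent); dead embryos not scored. Fit vs DMSO baseline, gain direction.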

[6] = read-out: kallikrein-3 (KLK3), KLK3 (gene 354); experiment: LTEA_HepaRG_KLK3: Life Technologies and Expression Analysis (LTEA) Assay for kallikrein-3 (KLK3) using HepaRG (AID 2283652; active means hit-call score of the fitted dose curve at least 0.9, where 1 is the maximum; inactive means score below 0.9); settings: mRNA level, 48 h; actives raise or lower the signal
Procedure: LTEA_HepaRG is a cell based, multiplexed-readout assay that uses HepaRG, a human liver cell line, with measurements taken at 48 hours after chemical dosing on a 96-well plate.LTEA_HepaRG_KLK3 is one of 102 assay component(s) measured in the LTEA HepaRG cell culture assay. It is a marker of Cellular remodeling.Data from the assay component LTEA_HepaRG_KLK3 was analyzed into 1 endpoint. This assay endpoint, LTEA_HepaRG_KLK3, was analyzed with bidirectional fitting relative to DMSO as the negative control and baseline of activity. Using a type of inducible reporter, measures of mRNA induction for gain or loss-of-signal activity can be used to understand regulation of transcription factor activity. To generalize the intended target to other relatable targets, this assay endpoint is annotated to the protease intended target family, where the subfamily is Cellular remodeling.
A total of 1060 chemcials from the ToxCast library were tested in eight-point concentration-response experiments. Cell culture and cytotoxicity assays were conducted at Thermo Fisher Scientific's Custom Services facility (Madison, WI). […] Fluidigm's 96.96 Dynamic ArrayTM (Fluidigm, Amsterdam, the Netherlands) technology was used for gene expression analyses by quantitative reverse transcription polymerase chain reaction (qRT-PCR, performed by Quintiles/Expression Analysis, Durham, NC)89. […]

[7] = read-out: solute carrier (SLC22A6), SLC22A6 (gene 9356); experiment: LTEA_HepaRG_SLC22A6: Life Technologies and Expression Analysis (LTEA) Assay for solute carrier (SLC22A6) using HepaRG (AID 2283653; active means hit-call score of the fitted dose curve at least 0.9, where 1 is the maximum; inactive means score below 0.9); settings: mRNA level, 48 h; actives raise or lower the signal
In short: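 Read-out is SLC22A6 transcript level by qRT-PCR, normalised to three housekeeping genes and fitted for gain or loss relative to 0.5% DMSO vehicle. Human HepaRG cells received chemicals at up to 100 uM for 48 h.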

[8] = read-out: solute carrier (SLC10A1), SLC10A1 (gene 6554); experiment: LTEA_HepaRG_SLC10A1: Life Technologies and Expression Analysis (LTEA) Assay for solute carrier (SLC10A1) using HepaRG (AID 2283657; active means hit-call score of the fitted dose curve at least 0.9, where 1 is the maximum; inactive means score below 0.9); settings: mRNA level, 48 h; actives raise or lower the signal
In short: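 Transcript levels were measured by qRT-PCR after human HepaRG cells received test chemical for 48 hours, up to 100 uM in half-log dilutions. Values come from bidirectional concentration-response fitting relative to 0.5% DMSO vehicle.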

[9] = read-out: matrix metalloproteinase-1 (MMP1), MMP1 (gene 4312); experiment: LTEA_HepaRG_MMP1: Life Technologies and Expression Analysis (LTEA) Assay for matrix metalloproteinase-1 (MMP1) using HepaRG (AID 2283658; active means hit-call score of the fitted dose curve at least 0.9, where 1 is the maximum; inactive means score below 0.9); settings: mRNA level, 48 h; actives raise or lower the signal
In short: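 HepaRG, ~100,000 cells/well, 48 h pre-culture; serum-free induction medium; test chemical 8 conc (max 100 uM, half-log), duplicate, 48 h; 0.5% DMSO; qRT-PCR MMP1, housekeeping-normalized; gain/loss fit vs DMSO.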

[10] = system: Thyroperoxidase (TPO), gene 54314; experiment: CCTE_Simmons_AUR_rTPO: CCTE's Amplex UltraRed Assay for Thyroperoxidase (TPO) Inhibition, Simmons Lab (AID 2283662);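 further: potency for loss of signal meaning inhibition of peroxidase activity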
In short: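 Endpoint is decreased Amplex UltraRed fluorescence after a 30-min, 37C reaction of rat thyroid microsomes with 300 uM H2O2. Eight test concentrations (5 nM–87.5 uM final) in 0.5% DMSO, three biological replicates each.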

Measured: AC50

OCC(CO)(CO)CO
inactive: [1] | [2] | [3] | [4] | [5]

CC(=O)c1ccccc1
inactive: [1] | [2] | [3] | [4] | [5]

c1ccc2c(c1)-c1cccc3c1c-2cc1ccccc13
inactive: [1] | [2] | [3] | [4]

O=c1[nH]cnc2c1ncn2[C@H]1CC[C@@H](CO)O1
inactive: [1] | [2] | [3] | [4]

CCCCCOC(C)=O
inactive: [1] | [2] | [3] | [4] | [5]

Cn1c(=O)c2[nH]cnc2n(C)c1=O
inactive: [1] | [2] | [3] | [4] | [5]

CCOC(N)=O
inactive: [1] | [2] | [3] | [4] | [5]

O=C(O)c1cccc(C(=O)O)c1
inactive: [1] | [2] | [3] | [4] | [5]

CCCC(CCC)C(=O)O
not listed: [10]
inactive: all other assays above

c1ccc(C(O[C@@H]2CCCN(CCc3ccc4c(c3)OCO4)C2)c2ccccc2)cc1
active: [1] 42.4 µM | [4] 38.2 µM
inactive: [2] | [3] | [5]

NC(=O)N1c2ccccc2C=Cc2ccccc21
inactive: [1] | [2] | [3] | [4] | [5]

CCc1ccc(O)c(C(C)(C)C)c1
active: [10] 13 µM
inactive: [1] | [2] | [3] | [4] | [5]

OCCOCCOCCO
inactive: [1] | [2] | [3] | [4] | [5]

CC(C)CCCCCCOC(=O)C1CCCCC1C(=O)OCCCCCCC(C)C (stereo unspecified)
inactive: [1] | [2] | [3] | [4] | [5]

CCN(CC)C(=S)SSC(=S)N(CC)CC
active: [2] 5.12 µM | [3] 1.1 µM | [4] 0.904 µM | [5] 112 nM
inactive: [1]

CC(C)C(=O)Nc1ccc([N+](=O)[O-])c(C(F)(F)F)c1
inactive: [1] | [2] | [3] | [4] | [5]

Cc1ncc([C@@H](CCCCCCc2ccc3c(n2)NCCC3)CC(=O)O)cn1
inactive: [1] | [2] | [3] | [4] | [5]

OC(CCl)CCl
inactive: [1] | [2] | [3] | [4] | [5]

CC(C)c1nnc2ccc(-c3ocnc3-c3cc(F)ccc3F)cn12
inactive: [1] | [2] | [3] | [4] | [5]

O=C(O)c1ccc2c(c1)nc(C(=O)NC1CCN(C3CC3)CC1)n2Cc1cc(-c2ccc(Cl)s2)on1
inactive: [1] | [2] | [3] | [4] | [5]

c1ccc2ncccc2c1
inactive: [1] | [2] | [3] | [4] | [5]

CCCOc1ccc(S(=O)(=O)N2CCN(CC)CC2)cc1-c1nc2c(CC)n(Cc3ccccn3)nc2c(=O)[nH]1
inactive: [1] | [2] | [3] | [4] | [5]

O=C(NO)C1(NS(=O)(=O)c2ccc(Oc3ccc(F)cc3)cc2)CCOCC1
inactive: [1] | [2] | [3] | [4] | [5]
active: [10] 18.1 µM

O=C(O)[C@H](O)[C@@H](O)C(=O)O
inactive: [1] | [2] | [3] | [4] | [5]

CC1(C)C(=O)N(Cl)C(=O)N1Cl
inactive: [1] | [2] | [3] | [4] | [5]

OCCNCCO
inactive: [1] | [2] | [3] | [4] | [5]

Cc1ccc(S(=O)(=O)NC(=O)NN2CCCCCC2)cc1
active: [10] 8.68 µM
inactive: [1] | [2] | [3] | [4] | [5]

CCCCCCCCN(C)C
inactive: [1] | [2] | [3] | [4] | [5]

OC[C@H]1O[C@@H]2O[C@H]3[C@H](O)[C@@H](O)[C@@H](O[C@H]4[C@H](O)[C@@H](O)[C@@H](O[C@H]5[C@H](O)[C@@H](O)[C@@H](O[C@H]6[C@H](O)[C@@H](O)[C@@H](O[C@H]7[C@H](O)[C@@H](O)[C@@H](O[C@H]1[C@H](O)[C@H]2O)O[C@@H]7CO)O[C@@H]6CO)O[C@@H]5CO)O[C@@H]4CO)O[C@@H]3CO
inactive: [1] | [2] | [3] | [4]

COc1cc2c(c(OC)c1OC)-c1ccc(OC)c(=O)cc1[C@@H](NC(C)=O)CC2
active: [1] 22.8 µM | [8] 107 nM
inactive: [2] | [7] | [3] | [5] | [9]

CNC(C)=O
inactive: [1] | [2] | [3] | [4] | [5]

CCCCC(CC)C(=O)OCCOCCOCCOC(=O)C(CC)CCCC (stereo unspecified)
inactive: [1] | [2] | [3] | [4] | [5]
